Consider 16 molecules from PubChem BioAssay.

SMILES strings stand for the structures. Calls of active or inactive are those of the source.

Test [1] can be described thus: compound effects on lung adenocarcinoma cell viability – A549, calcein-AM fluorescence, 48 h, basal, profiling panel (AID 1162). The settings on record: higher = more signal.
A short description of test [2]: compound effects on differentiated 3T3-L1 adipocyte viability – cell-based, 3T3-L1 adipocytes, calcein-AM fluorescence, 48 h, basal, profiling panel (AID 1163). Conditions: 3T3-L1 adipocytes viability, higher = more signal.
A short description of test [3]: compound effects on hepatocellular carcinoma cell viability – HepG2, calcein-AM fluorescence, 48 h, basal, profiling panel (AID 1164). The settings on record: higher = more signal.
A short description of test [4]: compound effects on multiple myeloma cell viability – MM1S, calcein-AM fluorescence, 48 h, basal, profiling panel (AID 1165).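 Also: viability of MM1S multiple myeloma cells under basal unstimulated conditions.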 The settings on record: higher = more signal.
A short description of test [5]: calcein-AM signal in unstimulated myeloma cells – cell-based, calcein-AM fluorescence, 48 h, PK04 Diversity Set, profiling panel (AID 1166).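 Also: cells grown under basal conditions without added stimulus.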 Conditions: RPMI8226 myeloma viability, higher = more signal.
Test [6] can be described thus: JC-1 mitochondrial signal, unstimulated HepG2 cells – cell-based, JC-1 fluorescence, 24 h, 100 nL compound, profiling panel (AID 1167). The settings on record: HepG2 mitochondrial potential, higher = more signal.
Test [7] in a line: JC-1 mitochondrial signal, unstimulated adipocytes – cell-based, JC-1 fluorescence, 3T3-L1 adipocytes, 24 h, 100 nL compound, profiling panel (AID 1168). Conditions: JC-1 mitochondrial fluorescence, higher = more signal, called active from +8 up or from −8 down.
Test [8] is described as follows: JC-1 mitochondrial signal, unstimulated myeloma cells – cell-based, JC-1 fluorescence, RPMI8226, 24 h, 100 nL compound, profiling panel (AID 1169). Conditions: JC-1 mitochondrial potential fluorescence, higher = more signal.
Test [9] can be described thus: JC-1 mitochondrial signal, unstimulated MM1S myeloma – cell-based, JC-1 fluorescence, 24 h, 100 nL compound, profiling panel (AID 1170). The settings on record: MM1S mitochondrial potential, higher = more signal.
A short description of test [10]: resazurin metabolic signal in A549 cells – cell-based, resazurin fluorescence, 24 h, PK04 Diversity Set, profiling panel (AID 1171). Conditions: A549 viability, higher = more signal, called active from +8 up or from −8 down.
Also: test concentration not given here.

Regarding `OCCCC1=CC(c2ccc(CN3CCCC3)cc2)N(Cc2sc3ccccc3c2Cl)CC1` (stereo not given), the z-score in test [1] is 0.48; in test [2], -0.301; in test [3], 0.212; in test [4], -3.45; in test [5], -3.64; in test [6], 3.4. The z-score was 0.0544 (inactive) in test [7], -0.252 in test [8], -0.356 in test [9] and 0.341 (inactive) in test [10].

With `C=CCC(OC(C)=O)[C@@H]1[C@@H](N(Cc2cccc3ccccc23)C(=O)Cc2ccc(F)cc2)c2cc(OCCCO)ccc2N1C(=O)c1ccc2ccccc2n1` (stereo not given in full), the z-score is -0.359 in test [1]; 0.389 in test [2]; -0.117 in [3]; 0.866 in test [4]; -0.381 in test [5]; 1.69 in test [6]. For the same molecule, the z-score is -0.109 (inactive) in test [7], 0.515 in test [8], -0.669 in test [9] and 0.067 (inactive) in [10].

Consider `O=C1C2C=CC(C(O)c3ccc(Br)cc3)N(Nc3ccccc3F)C2C(=O)N1c1ccccc1` (stereo not given), for which the z-score in test [1] was 1.79; in test [2], 0.085; in test [3], 0.418; in test [4], 1.05; in test [5], -0.0004; in test [6], -0.629. Further, the z-score was -1.56 (inactive) in test [7], 0.417 in test [8], -1.46 in test [9] and 0.0502 (inactive) in test [10].

With `COc1ccc(CCNC(=O)[C@@H]2c3ccccc3C(=O)N(Cc3cc(C(F)(F)F)cc(C(F)(F)F)c3)[C@H]2c2ccc(CO)cc2)cc1`, the z-score in test [1] is 1.64; in test [2] it was 1.58; in test [3], 1.17; in test [4], -1.4; in [5], -0.35; in test [6], 1.61. The z-score in test [7] is -0.497 (inactive); in [8], -0.0116; in test [9] it was 0.29; in test [10] it was 0.349 (inactive).

On to `OCC1CC(c2ccccc2)=NO1` (stereo not given), for which the z-score in test [1] is 0.71; in test [2] it was 0.311; in [3] it was -0.0218; in [4], 0.554; in [5] it was -0.676; in [6], 0.883. Further, the z-score was -0.765 (inactive) in [7], 0.527 in test [8], -0.201 in [9] and 0.281 (inactive) in test [10].

Take `Cn1cccc1C(O)C1C=CC2C(=O)NC(=O)C2N1Nc1ccc(Cl)cc1Cl` (stereo not given): the z-score in test [1] was -0.924; in test [2] it was -0.457; in test [3] it was -1.5; in test [4], -3.45; in test [5] it was -2.24; in [6] it was -2.72. The z-score is -1.36 (inactive) in [7], -0.929 in [8], 0.234 in [9] and -0.299 (inactive) in [10].

Take `[N-]=[N+]=Nc1ccccc1C[C@]1(C(N)=O)N=C(c2ccc(OCCCO)cc2)O[C@H]1c1ccccc1N=[N+]=[N-]`: the z-score in test [1] is -1.47; in [2] it was 1.32; in test [3], -1.84; in test [4] it was -2.29; in test [5], -3.48; in test [6] it was -1.04. For the same molecule, the z-score in test [7] is -0.981 (inactive); in test [8] it was -1.21; in test [9] it was -0.825; in test [10], -1.36 (inactive).

For `O[C@@H](Cc1ccccc1)[C@@H](/C=C/C1CC1)N(CC#Cc1ccccc1)Cc1cccc(Cl)c1`, the z-score in test [1] was 0.136; in [2] it was -0.166; in test [3] it was 0.891; in test [4], -0.217; in [5], -0.0958; in test [6] it was -0.549. Also, the z-score in test [7] was 0.274 (inactive); in [8] it was 0.256; in test [9], -1.16; in [10], 2.89 (inactive).

In the case of `CN1C(=O)C2C=CC(C(O)c3ccccn3)N(N(c3ccccc3)c3ccccc3)C2C1=O` (stereo not given), the z-score is -0.711 in test [1]; -1.63 in [2]; -0.108 in test [3]; 0.0262 in test [4]; -0.771 in test [5]; -1.53 in [6]. The z-score in test [7] was -0.695 (inactive); in test [8], 0.305; in [9], -0.468; in [10], -0.859 (inactive).

Regarding `CCCCC(O)C1C=CC2C(=O)N(c3ccccc3)C(=O)C2N1Nc1ccc(C(C)C)cc1` (stereo not given), the z-score in test [1] is -0.341; in test [2] it was -1.52; in test [3], 1.6; in test [4], -0.603; in test [5], -0.216; in test [6], -1.29. Besides, the z-score in test [7] was -1.04 (inactive); in [8] it was -0.749; in test [9] it was -0.557; in test [10], -0.762 (inactive).

On to `COc1ccc([Si](C)(C)[C@@H]2[C@@H](CCn3cc([C@H](O)c4ccccc4)nn3)O[C@]3(C(=O)N(Cc4ccc(N5CCC5=O)cc4)c4ccccc43)[C@H]2C)cc1`, for which the z-score is 0.388 in test [1]; 1.05 in test [2]; 0.944 in test [3]; 0.738 in test [4]; -0.23 in test [5]; 1.63 in test [6]. Besides, the z-score in [7] was 1.9 (inactive); in test [8], -0.0445; in test [9], -0.855; in [10], 0.668 (inactive).

In the case of `CC(C)[Si](C#CCCCC#N)(O[C@H](c1ccccc1)c1cn([C@H](CO)Cc2ccccc2)nn1)C(C)C`, the z-score in test [1] is 0.773; in test [2], -0.0379; in test [3] it was -0.0933; in [4], 0.172; in test [5] it was 0.231; in test [6] it was 0.0258. Moreover, the z-score was -0.393 (inactive) in [7], 0.266 in test [8], -1.47 in test [9] and 0.723 (inactive) in [10].

Take `C=C(C)C1CCC(C(O)C2C=CC3C(=O)N(C)C(=O)C3N2N2CCCCC2)CC1` (stereo not given): the z-score was -1.25 in test [1]; -1.16 in [2]; -0.774 in [3]; -0.683 in test [4]; -0.665 in test [5]; -1.38 in test [6]. Further, the z-score is -1.53 (inactive) in [7], 0.887 in test [8], -0.31 in test [9] and 0.262 (inactive) in [10].

As to `COC(=O)[C@@]1(Cc2ccc(OC)cc2)[C@H]2c3cc(C(=O)N(C)C)n(Cc4ccc(Cl)c(C(F)(F)F)c4)c3C[C@H]2CN1C(=O)c1ccccc1`, the z-score in test [1] is -0.585; in test [2] it was -0.88; in test [3], -0.585; in test [4], -1.93; in test [5], -2.39; in test [6] it was 0.765. For the same molecule, the z-score was -0.938 (inactive) in [7], -0.652 in test [8], -1.69 in [9] and -1.83 (inactive) in test [10].

Turning to `O=C1O[C@H](c2ccccc2)[C@H](c2ccccc2)N2[C@H]1[C@@H](C(=O)Nc1nc3ccccc3s1)[C@]1(C(=O)Nc3ccc(C#CCCO)cc31)[C@H]2c1ccc(O)cc1`, the z-score in test [1] was 0.695; in test [2], 0.215; in [3] it was -0.257; in test [4], -2.26; in test [5], -3.96; in test [6] it was -3.86. Further, the z-score was -0.525 (inactive) in test [7], -1.25 in test [8], -1.48 in test [9] and 0.679 (inactive) in [10].

Turning to `COc1ccc(NC(=O)O[C@H]2[C@H](OC(=O)Nc3ccccc3)[C@H](OC(=O)Nc3ccccc3)[C@@H](OC)O[C@@H]2CO)cc1`, the z-score in test [1] is -0.985; in [2], 0.998; in test [3], -1.29; in test [4] it was -2.7; in test [5] it was -2.72; in test [6] it was -0.186. For the same molecule, the z-score in [7] is -0.0233 (inactive); in test [8], -0.339; in test [9], -0.261; in test [10], -1.44 (inactive).
